Reference: PubChem BioAssay
The source made the active and inactive calls.

Tests used:
[1] = system: XIP peptide (Xip251-270) binding; assay: small-molecule binders of XIP peptide, primary screen, biochemical, small-molecule microarray, fluorescence 635/667 nm, 0.1 µg/mL protein (AID 1182); conditions: fluorescent protein binding, 635 nm, higher = more signal, called active from +8 up or from −8 down
XIP peptide (Xip251-270) = assay: small-molecule binders of XIP peptide, primary screen, biochemical, small-molecule microarray, fluorescence 635/667 nm, 0.5 µg/mL protein (AID 1183); conditions: small-molecule microarray binding, fluorescence 635 nm; higher = more signal
[2] = Plasmodium falciparum growth inhibition, primary screen, strain 3D7, DAPI fluorescence, 100 nL (AID 1184);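 further: parasites grown inside human red blood cells in medium with human serum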; conditions: P. falciparum 3D7 growth, 3 d, higher = more signal
[3] = molecular target: Homeobox protein Hox-A13 (Mus musculus) (UniProt Q62424); assay: inhibitors of HoxA13-DNA binding, primary screen, biochemical, fluorescence polarization, labeled oligonucleotide (AID 1185); conditions: 15 min, higher = more signal, called active from +8 up or from −8 down
Chain of Homeobox protein Hox-A13 (Mus musculus) (Q62424 whole entry, looked up): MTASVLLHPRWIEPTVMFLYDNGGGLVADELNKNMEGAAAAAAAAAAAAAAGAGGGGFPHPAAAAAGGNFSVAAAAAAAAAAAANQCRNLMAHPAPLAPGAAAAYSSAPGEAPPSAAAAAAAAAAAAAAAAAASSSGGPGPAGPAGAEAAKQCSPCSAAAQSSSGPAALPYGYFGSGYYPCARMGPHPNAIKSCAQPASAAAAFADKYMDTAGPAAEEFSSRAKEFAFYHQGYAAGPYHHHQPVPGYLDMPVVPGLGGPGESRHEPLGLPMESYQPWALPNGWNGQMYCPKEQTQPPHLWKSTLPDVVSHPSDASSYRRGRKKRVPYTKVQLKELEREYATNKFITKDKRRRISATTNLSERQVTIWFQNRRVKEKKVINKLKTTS

In the case of `CON=C[C@@H](OC)[C@H](C)C=CCC(=O)OC`, the composite z-score [1] is reported as -1.44 (inactive), the composite z-score (XIP peptide (Xip251-270)) is reported as -0.499 and the z-score [2] is reported as -0.166. The z-score [3] was -0.326 (inactive).

For `CO[C@@H]1COC(=O)CC=C[C@H](C)[C@H](OC)COC(=O)[C@@H]2CCCN2C(=O)CC=C[C@H]1C`, the composite z-score [1] was 0.233 (inactive), the composite z-score (XIP peptide (Xip251-270)) was 0.607 and the z-score [2] was -1.52. For the same compound, the z-score [3] was -1.11 (inactive).

In the case of `COc1ccc(-c2cnnc(CCCn3ccnc3-c3ccccc3)n2)cc1`, the composite z-score [1] is reported as 0.0584 (inactive), the composite z-score (XIP peptide (Xip251-270)) is reported as 0.492 and the z-score [2] is reported as -0.964. The z-score [3] was -3.52 (inactive).

In the case of `O=C1[C@H]2[C@H]3[C@H](O)[C@H](O)CC(=NOC[C@@H](O)COCc4ccco4)[C@@H]3CC[C@H]2C(=O)N1Cc1ccccc1`, the composite z-score [1] is reported as 0.41 (inactive), the composite z-score (XIP peptide (Xip251-270)) is reported as 0.64 and the z-score [2] is reported as -0.986. The z-score [3] was -2.98 (inactive).

With `CCOC(=O)[C@H](Cc1ccccc1)NC(=O)CCC1CC(OC(=O)NCc2cccc3ccccc23)CC2(CCCC(COC(=O)NCC3CCCCC3)O2)O1` (some centres not stated) the composite z-score [1] was 1.98 (inactive), the composite z-score (XIP peptide (Xip251-270)) was 0.357 and the z-score [2] was -1.69. The z-score [3] was -3.1 (inactive).

With `CC(C)=CCCC(C)=CCON=C1C[C@@H](O)[C@@H](O)[C@@H]2[C@@H]3C(=O)N(C4CCCCC4)C(=O)[C@@H]3CC[C@H]12` the composite z-score [1] was 1.45 (inactive), the composite z-score (XIP peptide (Xip251-270)) was 0.722 and the z-score [2] was 0.273. The z-score [3] was -0.469 (inactive).

With `CON=C(C)CCC(=O)OC[C@H]1O[C@H](C#Cc2ccccc2)C=C[C@@H]1Oc1ccc(C)cc1` the composite z-score [1] was 0.177 (inactive), the composite z-score (XIP peptide (Xip251-270)) was 0.627 and the z-score [2] was -0.306. For the same compound, the z-score [3] was -4.45 (inactive).

In the case of `COC(=O)[C@H](C)NC(=O)CCC1CC(OC(=O)NCc2ccc3c(c2)OCO3)CC2(CCCC(COC(=O)NCCc3ccc(Cl)cc3)O2)O1` (some centres not stated), the composite z-score [1] is reported as 0.0239 (inactive), the composite z-score (XIP peptide (Xip251-270)) is reported as 0.375 and the z-score [2] is reported as -1.97. The z-score [3] was -5.07 (inactive).
